The nature of this assay: small molecules boosting NK-mediated OVCAR3 lysis – imaging, primary NK cells, calcein-AM imaging, primary screen (AID 1508625).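 Also: compound given to NK cells 16 h before adding targets at 1.5 to 1 ratio.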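 As to z-score: more negative robust z means stronger NK killing of tumor cells.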 The settings on record: OVCAR3 lysis by primary NK cells, at 5 µM; z-score: measured here: robust Z-score, single-point normalisation.

The structures appear in SMILES notation.

As for `COC(=O)c1ccc(C=NNc2nc(-c3ccc(Cl)cc3)cs2)cc1`, the corrected activity, negative = more killing was -2.03% and the z-score was -0.861.

On to `CCOC(=O)c1ccc(NC(=O)CCc2ccccc2)cc1`, for which the corrected activity, negative = more killing was -3.6% and the z-score is -1.15.

With `N#Cc1c(SCC(=O)c2ccccc2)nsc1SCC(=O)c1ccccc1`, the corrected activity, negative = more killing is -5.48% and the z-score was -2.94.

With `Cc1ccc2c(N)c(C#N)sc2n1`, the corrected activity, negative = more killing was -0.436% and the z-score is -0.166.

For `O=C1c2ccccc2C(=O)c2c1cc(F)cc2N1CCCCC1`, the corrected activity, negative = more killing is -1.34% and the z-score was -0.401.

Turning to `COc1ccc(C)cc1NC(=O)c1oc(=O)c2ccccc2c1-c1ccccc1`, the corrected activity, negative = more killing was -11.3% and the z-score was -2.78.

Turning to `CCOC(=O)c1c(-c2ccccc2)csc1NC(=O)CSc1nc2ccccc2o1`, the corrected activity, negative = more killing is 25.2% and the z-score is 7.82.

Turning to `COc1ccc2ccccc2c1C=Nc1cc(C)ccc1C`, the corrected activity, negative = more killing is -0.753% and the z-score is -0.32.

Take `COc1ccc(C(=O)N2N=C(C3CCCCC3)CC2(O)C(F)(F)F)cc1OC` (configuration not stated): the corrected activity, negative = more killing was -5.29% and the z-score was -1.58.

On to `N[n+]1cnn(CC(=O)c2ccccc2)c1`, for which the corrected activity, negative = more killing was -7.75% and the z-score was -2.46.

For `O=C(Cn1ccc([N+](=O)[O-])n1)Nc1ccc(I)cc1`, the corrected activity, negative = more killing is -4.86% and the z-score is -1.51.

Take `CCCCSc1nc2c([nH]c3ccccc32)c(=O)n1-c1ccc(F)cc1`: the corrected activity, negative = more killing was -4.96% and the z-score is -1.23.

Turning to `O=c1oc(-c2ccc(Oc3ccc([N+](=O)[O-])cc3)cc2)nc2ccccc12`, the corrected activity, negative = more killing is -1.57% and the z-score was -0.62.

With `CCOc1ccc(NC(=O)c2c(NCc3ccncc3)sc3c2CCCCC3)cc1`, the corrected activity, negative = more killing was -0.239% and the z-score was -0.0869.

As for `C=CCSc1nc(C)c2cc(C)ccc2n1`, the corrected activity, negative = more killing is -2.18% and the z-score was -0.675.

Take `COC(=O)c1ccc(COC(=O)c2ccc([N+](=O)[O-])c(C)c2)cc1`: the corrected activity, negative = more killing was -0.897% and the z-score is -0.499.

Turning to `COc1ccc(NC(=O)C(N)=O)cc1`, the corrected activity, negative = more killing was -3.82% and the z-score was -1.62.

Regarding `COc1ccc(Cl)cc1NC(=O)c1cnn2c(C(F)(F)F)cc(-c3ccc(C)cc3)nc12`, the corrected activity, negative = more killing is -0.972% and the z-score is -0.309.

Take `O=C1C(=O)N(CCCN2CCOCC2)C(c2ccco2)C1=C(O)c1ccc(F)cc1` (configuration not stated): the corrected activity, negative = more killing was -4.3% and the z-score was -1.86.

As for `COc1ccc(-n2c(=S)[nH]c3cc(C(=O)O)ccc3c2=O)c(OC)c1`, the corrected activity, negative = more killing is -4.6% and the z-score was -1.46.

As to `O=C(NC1CCCC1)c1c[nH]c2ccc(S(=O)(=O)Nc3cccc(C(F)(F)F)c3)cc2c1=O`, the corrected activity, negative = more killing is -7.02% and the z-score is -1.72.

Turning to `Cc1nc2sccn2c1C(=O)NN=Cc1ccc(C(C)C)cc1`, the corrected activity, negative = more killing was -4.02% and the z-score is -1.71.

As to `CC(=O)Nc1ccc(S(=O)(=O)NCc2ccc(C(=O)O)cc2)cc1`, the corrected activity, negative = more killing is -5.84% and the z-score was -1.58.

With `O=C1C(=O)N(CCO)C(c2ccc(Br)cc2)C1=C(O)c1ccccc1` (configuration not stated), the corrected activity, negative = more killing is -2.24% and the z-score was -0.856.

With `COC(=O)C1C(=O)C2=C(CC1C)NC(C)=C(C(=O)OC1CCCC1)C2c1ccccc1OC(C)C` (configuration not stated), the corrected activity, negative = more killing was -2.11% and the z-score is -0.524.

As to `CC(C)C(NC(=O)C12CC3CC(CC(C3)C1)C2)C(=O)NC1=NCCS1` (configuration not stated), the corrected activity, negative = more killing is 1.64% and the z-score was 0.711.

`O=C(NN=Cc1cccc2ccccc12)c1cncc(Br)c1`: the corrected activity, negative = more killing was -7.56% and the z-score is -2.98.

For the compound `Cc1n[nH]c(C)c1CCC(=O)NN=Cc1ccccc1O`, the corrected activity, negative = more killing is -1.49% and the z-score was -0.652.

In the case of `CC(=O)Nc1ccc(-n2c(C)ccc2C)c(C(=O)O)c1`, the corrected activity, negative = more killing is -2.26% and the z-score is -1.01.

With `O=C(c1nn2c(C(F)(F)F)cc(-c3ccco3)nc2c1Br)N1CCCCC1`, the corrected activity, negative = more killing was -4.92% and the z-score is -1.85.

Consider `COc1ccc(-c2ccc3c(N)c(C(=O)Nc4ccc(C(C)=O)cc4)sc3n2)cc1`, for which the corrected activity, negative = more killing was -4.48% and the z-score is -1.34.

As for `CC1CCC2C(=O)N(c3ccc(NCCc4ccccn4)c([N+](=O)[O-])c3)C(=O)C2C1` (configuration not stated), the corrected activity, negative = more killing was -4.66% and the z-score was -1.69.

In the case of `CC1CCN(CCCCCOc2ccccc2Br)CC1`, the corrected activity, negative = more killing is -0.201% and the z-score was -0.0828.

With `COc1ccc(C2=NN(c3nc(-c4ccc(OC)c(F)c4)cs3)C(c3ccco3)C2)cc1` (configuration not stated), the corrected activity, negative = more killing is -2.68% and the z-score was -1.01.

Regarding `O=C(O)c1cc(Cl)ccc1NS(=O)(=O)c1ccc(Cl)cc1`, the corrected activity, negative = more killing is -1.75% and the z-score was -0.369.

As to `O=C(CNC(=O)OCc1ccccc1)Oc1cc2oc(=O)c3c(c2cc1Cl)CCC3`, the corrected activity, negative = more killing was -2.23% and the z-score was -0.829.

As to `O=C(c1ccc2c(=O)n(-c3ccc(F)cc3)c(=S)[nH]c2c1)N1CCc2ccccc2C1`, the corrected activity, negative = more killing is -0.906% and the z-score is -0.288.

Turning to `COC(=O)c1ccc(COC(=O)c2cnccn2)cc1`, the corrected activity, negative = more killing is -1.44% and the z-score was -0.802.

For `CCOc1ccc2cc(C3=NN(C(=O)CCC(=O)O)C(c4ccc(Br)cc4)C3)c(Cl)nc2c1` (configuration not stated), the corrected activity, negative = more killing is -2.89% and the z-score was -1.55.

`Cc1cccc(C)c1NC(=O)c1sc2[nH]c(=O)c(C(=O)O)cc2c1N`: the corrected activity, negative = more killing was -3.74% and the z-score is -0.931.

In the case of `CN(C)c1ccc(C(=O)N2N=C(c3ccc(Cl)cc3)CC2(O)C(F)(F)F)cc1` (configuration not stated), the corrected activity, negative = more killing is -4.5% and the z-score was -1.72.

Take `COc1ccc(-c2csc(Nc3ncccn3)n2)cc1OC`: the corrected activity, negative = more killing is -2.57% and the z-score was -1.15.

On to `CCOc1cccc(C=NN2CCN(Cc3ccccc3)CC2)c1O`, for which the corrected activity, negative = more killing was -2.77% and the z-score is -1.21.

`CC(C)C(NC(=O)c1ccccc1)C(=O)NC1=NCCS1` (configuration not stated): the corrected activity, negative = more killing is -2% and the z-score was -0.869.

On to `COc1cc(C)c(NC(=O)c2ccccc2I)cc1C(C)C`, for which the corrected activity, negative = more killing is -3.4% and the z-score is -1.89.

With `CCN(CC)C(=O)CSc1nnc(-c2ccccc2)o1`, the corrected activity, negative = more killing was -4.29% and the z-score was -1.86.
